Values joined by “and” are separate entries in the source; they are usually repeats but may differ in a detail not shown here. Equal entries are not always repeated. Out of some 5,500 compounds screened, about 2,000 (36%) were called active. Inconclusive results (about 18%) are left out. Cut-off read from the data, not from the text of the source: active = normalized growth mostly below about 0.91 (no sharp cut-off); inconclusive = no clear call, values can overlap the other calls; inactive = mostly above about 0.92. The list shows a part of the results.
Experiment: chemical genetic growth profiling, strain panel (AID 1159580);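 note: tested at 20 µM; growth read once vehicle control cultures reached saturation at 30 °C; 1 = growth at the plate median or of vehicle wells; lower values mean less growth of the strain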
Conditions: S. cerevisiae deletion strains, growth OD

Measured: normalized growth

CCN(Cc1ccncc1)C(=O)C(CO)c1ccccc1 (stereo unspecified)
inactive: locus YAL013W, strain DEP1, stronger effect = lower value 0.993 and 0.979 | locus YAL021C, strain ccr4, stronger effect = lower value 1.04 | locus YAL026C, strain drs2, stronger effect = lower value 1.03 | locus YAL030W, strain snc1, stronger effect = lower value 1.02 | locus YAL040C, strain CLN3, stronger effect = lower value 0.996 | locus YBL061C, strain skt5, stronger effect = lower value 1.02 | locus YBR009C, strain hhf1, stronger effect = lower value 1.03 | locus YBR021W, strain FUR4, stronger effect = lower value 1.01 | locus YBR023C, strain chs3, stronger effect = lower value 1.03 | locus YBR171W, strain sec66, stronger effect = lower value 1.04 | locus YBR229C, strain ROT2, stronger effect = lower value 0.996 | locus YBR231C, strain swc5, stronger effect = lower value 1.03 | locus YBR279W, strain paf1, stronger effect = lower value 1.01 | locus YCL011C, strain gbp2, stronger effect = lower value 1.02 | locus YCL016C, strain dcc1, stronger effect = lower value 1.03 | locus YCL029C, strain bik1, stronger effect = lower value 0.973 | locus YCL061C, strain MRC1 (second series), stronger effect = lower value 1.01 | locus YCL061C, strain MRC1, stronger effect = lower value 1.03 | locus YCL069W, strain vba3, stronger effect = lower value 1.03 | locus YCR088W, strain abp1, stronger effect = lower value 1.02 | locus YDL005C, strain med2, stronger effect = lower value 1.04 | locus YDL035C, strain GPR1, stronger effect = lower value 1 | locus YDL040C, strain nat1, stronger effect = lower value 1.02 | locus YDL074C, strain BRE1, stronger effect = lower value 0.989 | locus YDL101C, strain DUN1, stronger effect = lower value 0.987 | locus YDL134C, strain PPH21, stronger effect = lower value 0.999 | locus YDL185W, strain tfp1, stronger effect = lower value 0.964 | locus YDL192W, strain arf1, stronger effect = lower value 0.976 | locus YDR001C, strain nth1, stronger effect = lower value 1.02 | locus YDR069C, strain doa4, stronger effect = lower value 1.04 | locus YDR101C, strain arx1, stronger effect = lower value 0.985 | locus YDR137W, strain rgp1, stronger effect = lower value 1.07 | locus YDR150W, strain NUM1, stronger effect = lower value 0.994 | locus YDR159W, strain sac3, stronger effect = lower value 1.03 | locus YDR162C, strain NBP2, stronger effect = lower value 0.985 | locus YDR195W, strain ref2 1.02 | locus YDR297W, strain sur2, stronger effect = lower value 1.02 | locus YDR318W, strain mcm21, stronger effect = lower value 0.989 | locus YDR334W, strain swr1, stronger effect = lower value 1.03 | locus YDR335W, strain msn5, stronger effect = lower value 1.04 | locus YDR363W, strain ESC2, stronger effect = lower value 0.991 | locus YDR388W, stronger effect = lower value 0.993 | locus YDR392W, strain spt3, stronger effect = lower value 0.987 | locus YDR502C, strain sam2, stronger effect = lower value 1.01 | locus YEL003W, strain gim4, stronger effect = lower value 1.01 | locus YEL037C, strain rad23, stronger effect = lower value 1.02 | locus YEL061C, strain CIN8 (second series), stronger effect = lower value 1.03 | locus YEL061C, strain CIN8, stronger effect = lower value 0.995 | locus YER002W, strain NOP16, stronger effect = lower value 0.994 | locus YER015W, strain faa2, stronger effect = lower value 1.01 | locus YER016W, strain bim1, stronger effect = lower value 1.03 | locus YER110C, stronger effect = lower value 0.988 | locus YER111C, strain swi4, stronger effect = lower value 1.03 | locus YER155C, strain BEM2 (second series), stronger effect = lower value 1.03 | locus YER155C, strain BEM2, stronger effect = lower value 0.994 | locus YER167W, strain BCK2, stronger effect = lower value 0.989 | locus YFR010W, strain ubp6, stronger effect = lower value 1.02 | locus YGL078C, strain dbp3, stronger effect = lower value 1 | locus YGL086W, strain mad1, stronger effect = lower value 1 | locus YGL167C, strain pmr1, stronger effect = lower value 1.02 | locus YGL173C, strain kem1, stronger effect = lower value 1.04 | locus YGL227W, strain vid30, stronger effect = lower value 1.04 | locus YGL240W, strain doc1, stronger effect = lower value 1.03 | locus YGL248W, strain PDE1, stronger effect = lower value 1 | locus YGL253W, strain hxk2, stronger effect = lower value 1.02 | locus YGR078C, strain PAC10, stronger effect = lower value 0.989 | locus YGR135W, strain pre9, stronger effect = lower value 0.994 | locus YGR229C, strain SMI1, stronger effect = lower value 0.997 | locus YGR252W, strain gcn5, stronger effect = lower value 1.11 | locus YHR013C, strain ard1, stronger effect = lower value 1.05 | locus YHR027C, strain rpn1, stronger effect = lower value 1.05 | locus YHR030C, strain SLT2, stronger effect = lower value 0.981 and 1 | locus YHR079C, strain IRE1 (second series), stronger effect = lower value 0.984 | locus YHR079C, strain IRE1, stronger effect = lower value 0.989 | locus YHR094C, strain hxt1, stronger effect = lower value 0.977 | locus YHR129C, strain ARP1, stronger effect = lower value 0.993 | locus YHR142W, strain chs7, stronger effect = lower value 1.02 | locus YHR200W, strain rpn10, stronger effect = lower value 0.992 | locus YIL066C, strain RNR3, stronger effect = lower value 0.997 | locus YIL073C, strain SPO22, stronger effect = lower value 0.926 | locus YIL125W, strain kgd1, stronger effect = lower value 0.984 | locus YIR030C, strain dcg1, stronger effect = lower value 1 | locus YJL092W, strain hpr5, stronger effect = lower value 1.02 | locus YJL095W, strain BCK1 (second series), stronger effect = lower value 1.01 | locus YJL095W, strain BCK1, stronger effect = lower value 0.972 and 1.01 | locus YJL115W, strain asf1, stronger effect = lower value 1.04 | locus YJL129C, strain trk1, stronger effect = lower value 1.04 | locus YJL134W, strain LCB3, stronger effect = lower value 0.995 | locus YJL154C, strain vps35, stronger effect = lower value 1.02 | locus YJL164C, strain tpk1, stronger effect = lower value 1.02 | locus YJL166W, strain qcr8, stronger effect = lower value 1.02 | locus YJL168C, strain set2, stronger effect = lower value 0.983 | locus YJL187C, strain SWE1 (second series), stronger effect = lower value 0.979 | locus YJL187C, strain SWE1, stronger effect = lower value 1.02 | locus YJR043C, strain POL32, stronger effect = lower value 0.988 | locus YJR066W, strain TOR1, stronger effect = lower value 0.95

From PubChem BioAssay AID1159580 (chemical genetic matrix, 2015)
